The results in this text go back to PubChem BioAssay (NCATS).

For assay [1], the system named is WaGa. The assay is described as follows: qHTS assay to identify novel small-molecules to repurpose for Merkel cell carcinoma treatment (AID 1296009). Further: nearly all actives have a fitted effect of over 60% in size. The note with it: MCC and control cell lines, CellTiter-Glo viability, 72 h; series mostly up to 46 µM. A digest of the protocol: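 Cells were treated for 72 hr at 37 degree celsius with compounds in 8- or 11-point dose response. Viability was read by CellTiter-Glo luminescence, normalized to no-cell (cytotoxicity) and DMSO controls.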
On the technique in general: Quantitative high-throughput screening tests each substance at several concentrations.

In assay [2] the test system is C33A. The assay is described as follows: Primary qHTS to identify gynecologic anti-cancer compounds using libraries of approved drugs and bioactive compounds (AID 1345084). Further: nearly all actives have a fitted effect of over 55% in size. Further: potency means the concentration at half of the fitted maximal effect. To be noted: Gynecologic cancer cell panel viability, ATPlite luminescence, 48 h; series mostly up to 57.5 µM. A digest of the protocol:
(§1)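 Five-concentration response, 48 h; readout is ATP-driven luciferase luminescence.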

The test system of assay [3] is CAOV3. Described as above. The note with it: Gynecologic cancer cell panel viability, ATPlite luminescence, 48 h; series mostly up to 57.5 µM. A digest of the protocol: as §1
Assay [4] has as its system CASKI. The assay is described as above. To be noted: Gynecologic cancer cell panel viability, ATPlite luminescence, 48 h; series mostly up to 57.5 µM. In outline: as §1
(In general: In ATP-based viability assays light output follows the ATP content of the culture.)

Assay [5] deals with Es-2. The assay is described as above. To be noted: Gynecologic cancer cell panel viability, ATPlite luminescence, 48 h; series mostly up to 57.5 µM. In outline:
as §1

Assay [6] concerns HeLa. The description is as above. To be noted: Gynecologic cancer cell panel viability, ATPlite luminescence, 48 h; series mostly up to 57.5 µM. In outline: as §1
Assay [7] has as its system Hek293T. The description is as above. The note with it: Gynecologic cancer cell panel viability, ATPlite luminescence, 48 h, control line for the selectivity index; series mostly up to 57.5 µM. A digest of the protocol:
as §1

For assay [8], the system named is JEG-3. The assay is described as above. To be noted: Gynecologic cancer cell panel viability, ATPlite luminescence, 48 h; series mostly up to 57.5 µM. In outline: as §1
The subject of assay [9] is OV90. The description is as above. To be noted: Gynecologic cancer cell panel viability, ATPlite luminescence, 48 h; series mostly up to 57.5 µM. A digest of the protocol:
as §1

Assay [10] relates to PA-1. The description is as above. To be noted: Gynecologic cancer cell panel viability, ATPlite luminescence, 48 h; series mostly up to 57.5 µM. In outline: as §1

Records with an inconclusive call do not appear. The source made the active and inactive calls. The call rests on the fitted dose curve; in most records, active means well fitted curve in the direction sought with a large enough effect; inconclusive means small, poorly fitted or top-dose-only effect, or another doubt; inactive means no such curve, though single readings can be large; an effect the other way counts as inactive or inconclusive.

Turning to `O=C1c2cccc(O)c2C(=O)c2c(O)cccc21`, the outcome in [1], in [2], in assay [3], in [4], in assay [5] and in [6] was inactive. Further, the compound was classed as inactive in [7], in assay [8] and in [10]. The Potency result in assay [9] is “inactive”.
For `Nc1c2c(nc3c1CCC3)CCCC2`, the call in assay [1], in assay [2], in assay [3], in [4], in assay [5] and in assay [6] was inactive. Moreover, the compound was classed as inactive in assay [7], in [8] and in assay [10]. For the same compound, the Potency result in assay [9] was “inactive”.
For `CNc1c2c(nn1C)CCCC2`, the outcome in [1], in assay [2], in assay [3], in assay [4], in assay [5] and in assay [6] was inactive. Further, the compound was called inactive in assay [7], in [8] and in [10]. Also, the Potency entry in assay [9] is “inactive”.
For the compound `C[N+](C)(C)CC(O)CC(=O)[O-]` (stereo not given), the result in assay [1], in [2], in assay [3], in assay [4], in assay [5] and in assay [6] was inactive. Moreover, the result in [7], in [8] and in assay [10] was inactive. Moreover, in [9], the Potency result is “inactive”.
For the compound `CCOC(=O)[C@H](CCc1ccccc1)N[C@@H](C)C(=O)N1Cc2cc(OC)c(OC)cc2C[C@H]1C(=O)O`, the outcome in assay [1], in [2], in assay [3], in assay [4], in [5] and in assay [6] was inactive. Besides, the compound was called inactive in assay [7], in assay [8] and in assay [10]. In addition, the Potency entry in [9] was “inactive”.
Turning to `NS(=O)(=O)c1cc(C2(O)NC(=O)c3ccccc32)ccc1Cl` (stereo not given), the compound was classed as inactive in assay [1], in assay [2], in assay [3], in [4], in [5] and in assay [6]. Moreover, the outcome in assay [7], in assay [8] and in assay [10] was inactive. In addition, the Potency result in assay [9] was “inactive”.
In the case of `CN/C(=C\[N+](=O)[O-])NCCSCc1csc(CN(C)C)n1`, the outcome in assay [1], in [2], in assay [3], in assay [4], in assay [5] and in assay [6] was inactive. Moreover, the result in [7], in assay [8] and in assay [10] was inactive. In [9], the Potency entry is “inactive”.
On to `CC(=O)OCC(COC(C)=O)OC(C)=O`, for which the compound was called inactive in assay [1], in [2], in [3], in assay [4], in assay [5] and in assay [6]. Moreover, the compound was called inactive in assay [7], in assay [8] and in assay [10]. Besides, the Potency result in [9] is “inactive”.
Consider `NC(=O)NC1NC(=O)NC1=O` (stereo not given), for which the call in [1], in assay [2], in assay [3], in assay [4], in [5] and in assay [6] was inactive. Besides, the compound was called inactive in assay [7], in assay [8] and in [10]. Further, the Potency entry in [9] is “inactive”.
With `CN1CCCN=C1COC(=O)C(O)(c1ccccc1)C1CCCCC1` (stereo not given), the call in assay [1], in assay [2], in assay [3], in assay [4], in [5] and in [6] was inactive. Besides, the result in assay [7], in assay [8] and in [10] was inactive. Also, in assay [9], the Potency entry was “inactive”.
With `OCC(O)CS` (stereo not given), the call in assay [1], in assay [2], in assay [3], in assay [4], in assay [5] and in assay [6] was inactive. The result in assay [7], in assay [8] and in [10] was inactive. The Potency result in assay [9] is “inactive”.
As for `CC(=O)N1C[C@H](O)C[C@H]1C(=O)O`, the result in assay [1], in [2], in assay [3], in [4], in assay [5] and in [6] was inactive. For the same compound, the compound was classed as inactive in [7], in assay [8] and in [10]. Moreover, the Potency result in [9] is “inactive”.
With `COc1ccccc1OC(=O)Oc1ccccc1OC`, the call in [1], in [2], in assay [3], in assay [4], in [5] and in assay [6] was inactive. Moreover, the compound was called inactive in assay [7], in assay [8] and in assay [10]. The Potency entry in [9] was “inactive”.
For the compound `CCCNC(C)(C)COC(=O)c1ccccc1`, the result in assay [1], in [2], in assay [3], in assay [4], in assay [5] and in assay [6] was inactive. Further, the outcome in assay [7], in [8] and in [10] was inactive. The Potency entry in [9] is “inactive”.
Turning to `C/C=C1\[C@H]2C=C(C)C[C@]1(N)c1ccc(=O)[nH]c1C2`, the compound was classed as inactive in [1], in [2], in [3], in assay [4], in assay [5] and in assay [6]. Further, the call in assay [7], in [8] and in assay [10] was inactive. For the same compound, the Potency result in assay [9] is “inactive”.
Turning to `CCCCCCCC(=O)OCC(O)CO` (stereo not given), the result in [1], in assay [2], in assay [3], in assay [4], in [5] and in assay [6] was inactive. In addition, the call in assay [7], in [8] and in assay [10] was inactive. For the same compound, the Potency in assay [9] is 3.55 µM (active).
As for `O=S1(=O)OC(c2ccc(O)cc2)(c2ccc(O)cc2)c2ccccc21`, the outcome in [1], in assay [2], in [3], in [4], in assay [5] and in assay [6] was inactive. For the same compound, the compound was classed as inactive in [7], in [8] and in assay [10]. In addition, the Potency entry in assay [9] is “inactive”.
As to `Cc1c(NC(C)C)c(=O)n(-c2ccccc2)n1C`, the compound was called inactive in assay [1], in assay [2], in [3], in assay [4], in assay [5] and in assay [6]. The compound was classed as inactive in assay [7], in [8] and in assay [10]. In addition, the Potency entry in [9] is “inactive”.
Consider `NCc1ccc(S(N)(=O)=O)cc1`, for which the compound was classed as inactive in assay [1], in assay [2], in assay [3], in assay [4], in [5] and in assay [6]. The compound was classed as inactive in [7], in assay [8] and in [10]. Also, the Potency result in assay [9] was “inactive”.
On to `CC[C@H](C)[C@H](N)C(=O)O`, for which the compound was called inactive in assay [1], in assay [2], in assay [3], in [4], in assay [5] and in assay [6]. Besides, the compound was classed as inactive in [7], in [8] and in assay [10]. In addition, in [9], the Potency result is “inactive”.
`CN1C(=O)CC(c2ccccc2)C1=O` (stereo not given): the call in assay [1], in assay [2], in [3], in assay [4], in assay [5] and in assay [6] was inactive. Besides, the compound was called inactive in [7], in assay [8] and in assay [10]. For the same compound, the Potency entry in [9] is “inactive”.
